Reference: PubChem BioAssay (NCATS)
Results filed as inconclusive are left out. Activity calls are given as the source filed them. Unless noted, calls follow the shape of the dose curve; as a rule, active = well fitted curve in the direction sought with a large enough effect; inconclusive = small, poorly fitted or top-dose-only effect, or another doubt; inactive = no such curve, though single readings can be large; an effect the other way counts as inactive or inconclusive.

How the values were obtained:
[1] = target: Peroxisome proliferator-activated receptor gamma (Homo sapiens) (UniProt P37231); assay: qHTS assay for small molecule agonists of peroxisome proliferator-activated receptor gamma signaling (AID 588536; active = well fitted curve in the direction sought with a large enough effect in the signal ratio, with a control signal flat, not every such curve was filed as active; the % refers to the signal ratio;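 also: 0% = DMSO basal wells and 100% = rosiglitazone at 2 µM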)
Sequence of Peroxisome proliferator-activated receptor gamma (Homo sapiens) (P37231 whole entry, looked up): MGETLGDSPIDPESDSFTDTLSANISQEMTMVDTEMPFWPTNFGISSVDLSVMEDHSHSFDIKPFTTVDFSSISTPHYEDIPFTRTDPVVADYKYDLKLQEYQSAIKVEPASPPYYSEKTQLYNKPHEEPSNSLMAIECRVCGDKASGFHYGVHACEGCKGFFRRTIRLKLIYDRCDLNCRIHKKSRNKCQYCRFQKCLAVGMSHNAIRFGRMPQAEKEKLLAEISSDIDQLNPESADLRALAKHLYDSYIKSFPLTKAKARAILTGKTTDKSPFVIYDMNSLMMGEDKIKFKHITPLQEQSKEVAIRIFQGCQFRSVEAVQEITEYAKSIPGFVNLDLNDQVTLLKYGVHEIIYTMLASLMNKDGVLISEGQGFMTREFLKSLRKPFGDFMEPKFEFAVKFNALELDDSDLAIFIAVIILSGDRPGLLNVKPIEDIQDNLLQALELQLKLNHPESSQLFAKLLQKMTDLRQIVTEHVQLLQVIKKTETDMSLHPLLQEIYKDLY
In short: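 Cells were plated and held 6–6.5 h at 37 C, then compounds were added as a titration series. After a further 16 h, CCF4 dye was loaded for 2 h at room temperature and emission at 460/530 nm recorded.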

[2] = qHTS assay for small molecule agonists of retinoid X receptor alpha signaling (AID 588544; calls by dose curve;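 as to activation: 0% = DMSO basal wells and 100% = reference agonist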); details: HEK293T RXRa-UAS-bla, beta-lactamase reporter, 18 h; 530 nm emission
[3] = target: Retinoic acid receptor RXR-alpha (Homo sapiens) (UniProt P19793); assay: as above
Sequence of Retinoic acid receptor RXR-alpha (Homo sapiens) (P19793 whole entry, looked up): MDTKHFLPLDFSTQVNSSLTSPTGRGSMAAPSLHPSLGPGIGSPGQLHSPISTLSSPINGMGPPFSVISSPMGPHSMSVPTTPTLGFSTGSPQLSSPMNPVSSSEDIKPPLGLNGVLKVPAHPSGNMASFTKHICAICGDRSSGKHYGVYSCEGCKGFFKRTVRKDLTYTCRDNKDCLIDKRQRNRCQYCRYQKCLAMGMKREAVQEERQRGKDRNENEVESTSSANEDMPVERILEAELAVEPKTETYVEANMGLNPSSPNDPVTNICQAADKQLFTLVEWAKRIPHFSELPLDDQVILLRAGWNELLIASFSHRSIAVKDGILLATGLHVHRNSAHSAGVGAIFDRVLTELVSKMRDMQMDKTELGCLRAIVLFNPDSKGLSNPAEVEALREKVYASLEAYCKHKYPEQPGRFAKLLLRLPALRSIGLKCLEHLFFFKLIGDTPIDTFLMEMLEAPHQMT

[4] = target: Thyroid hormone receptor beta (Homo sapiens) (UniProt P10828); assay: qHTS assay for small molecule agonists of thyroid hormone receptor beta signaling (AID 588545; calls by dose curve)
Sequence of Thyroid hormone receptor beta (Homo sapiens) (P10828 whole entry, looked up): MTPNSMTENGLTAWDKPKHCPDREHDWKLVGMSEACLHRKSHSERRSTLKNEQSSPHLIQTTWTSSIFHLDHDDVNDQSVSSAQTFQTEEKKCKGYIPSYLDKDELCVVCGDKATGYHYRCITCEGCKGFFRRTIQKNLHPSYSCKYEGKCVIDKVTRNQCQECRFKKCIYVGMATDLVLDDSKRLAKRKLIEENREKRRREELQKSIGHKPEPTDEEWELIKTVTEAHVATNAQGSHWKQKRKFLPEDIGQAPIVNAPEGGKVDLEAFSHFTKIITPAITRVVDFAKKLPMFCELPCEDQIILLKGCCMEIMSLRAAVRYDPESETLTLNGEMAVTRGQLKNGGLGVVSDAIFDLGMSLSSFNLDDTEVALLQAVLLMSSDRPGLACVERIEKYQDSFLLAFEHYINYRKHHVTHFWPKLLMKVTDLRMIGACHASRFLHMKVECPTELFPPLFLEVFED
In short: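 Agonist activity was read as beta-lactamase CCF4 fluorescence (405 ex, 460/530 em), scaled between DMSO (0%) and 10 nM T3 (100%), then Hill-fitted for EC50 and efficacy. HEK 293 TR-UAS-bla cells in 2% charcoal/dextran FBS medium were exposed 18 h at 37 C.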

[5] = qHTS assay for small molecule antagonists of retinoid X receptor alpha signaling (AID 588546; active = well fitted inhibition curve with a large enough effect in the signal ratio, with a control signal flat, not every such curve was filed as active; the % refers to the signal ratio;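 also: cells stimulated with 9-cis-retinoic acid as agonist; % is scaled to controls: 0 for no effect and ±100 for the full control effect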); details: HEK293T RXRa-UAS-bla, beta-lactamase ratio, antagonist mode; measured here: W530 green channel, cytotoxicity proxy
In short: (§1)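 Beta-lactamase reporter inhibition, read as CCF4 fluorescence ratio (ex 405, em 460/530 nm) after 2 h at RT. HEK293T UAS-bla cells, 2500/well, were stimulated with 9-cis-RA at 500 or 100 nM final alongside test compound for 18 h at 37 C.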

[6] = target: Retinoic acid receptor RXR-alpha (Homo sapiens) (UniProt P19793); assay: as above; details: HEK293T RXRa-UAS-bla, beta-lactamase ratio, antagonist mode
In short: as §1

[7] = target: Thyroid hormone receptor beta (Homo sapiens) (UniProt P10828); assay: qHTS assay for small molecule antagonists of thyroid hormone receptor beta signaling (AID 588547; active = well fitted inhibition curve with a large enough effect in the signal ratio, with a control signal flat, not every such curve was filed as active; the % refers to the signal ratio;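 also: cells stimulated with 0.4 nM T3 agonist during compound exposure; series mostly up to about 77 µM; % is scaled to controls: 0 for no effect and ±100 for the full control effect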); details: TR-UAS-bla HEK293, beta-lactamase ratio, antagonist mode, 18 h
In short: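 TR-UAS-bla GripTite HEK293 cells in 2% charcoal/dextran FBS medium were preincubated 4 h at 37 C, given compound (0.59 nM to 92 uM) plus 0.4 nM T3 (final) for 18 h, then CCF4 for 2 h at RT; Hill fit gave IC50.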

[8] = target: Voltage-gated inwardly rectifying potassium channel KCNH2 (Homo sapiens) (UniProt Q12809); assay: qHTS Assay for Small Molecule Inhibitors of the Human hERG Channel Activity (AID 588834);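 also: top concentration of the series differs between compounds; % is scaled to controls: 0 for no effect and ±100 for the full control effect; lower thallium flux fluorescence means stronger hERG block; nearly all actives have a fitted effect of over 50% in size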
Sequence of Voltage-gated inwardly rectifying potassium channel KCNH2 (Homo sapiens) (Q12809 whole entry, looked up): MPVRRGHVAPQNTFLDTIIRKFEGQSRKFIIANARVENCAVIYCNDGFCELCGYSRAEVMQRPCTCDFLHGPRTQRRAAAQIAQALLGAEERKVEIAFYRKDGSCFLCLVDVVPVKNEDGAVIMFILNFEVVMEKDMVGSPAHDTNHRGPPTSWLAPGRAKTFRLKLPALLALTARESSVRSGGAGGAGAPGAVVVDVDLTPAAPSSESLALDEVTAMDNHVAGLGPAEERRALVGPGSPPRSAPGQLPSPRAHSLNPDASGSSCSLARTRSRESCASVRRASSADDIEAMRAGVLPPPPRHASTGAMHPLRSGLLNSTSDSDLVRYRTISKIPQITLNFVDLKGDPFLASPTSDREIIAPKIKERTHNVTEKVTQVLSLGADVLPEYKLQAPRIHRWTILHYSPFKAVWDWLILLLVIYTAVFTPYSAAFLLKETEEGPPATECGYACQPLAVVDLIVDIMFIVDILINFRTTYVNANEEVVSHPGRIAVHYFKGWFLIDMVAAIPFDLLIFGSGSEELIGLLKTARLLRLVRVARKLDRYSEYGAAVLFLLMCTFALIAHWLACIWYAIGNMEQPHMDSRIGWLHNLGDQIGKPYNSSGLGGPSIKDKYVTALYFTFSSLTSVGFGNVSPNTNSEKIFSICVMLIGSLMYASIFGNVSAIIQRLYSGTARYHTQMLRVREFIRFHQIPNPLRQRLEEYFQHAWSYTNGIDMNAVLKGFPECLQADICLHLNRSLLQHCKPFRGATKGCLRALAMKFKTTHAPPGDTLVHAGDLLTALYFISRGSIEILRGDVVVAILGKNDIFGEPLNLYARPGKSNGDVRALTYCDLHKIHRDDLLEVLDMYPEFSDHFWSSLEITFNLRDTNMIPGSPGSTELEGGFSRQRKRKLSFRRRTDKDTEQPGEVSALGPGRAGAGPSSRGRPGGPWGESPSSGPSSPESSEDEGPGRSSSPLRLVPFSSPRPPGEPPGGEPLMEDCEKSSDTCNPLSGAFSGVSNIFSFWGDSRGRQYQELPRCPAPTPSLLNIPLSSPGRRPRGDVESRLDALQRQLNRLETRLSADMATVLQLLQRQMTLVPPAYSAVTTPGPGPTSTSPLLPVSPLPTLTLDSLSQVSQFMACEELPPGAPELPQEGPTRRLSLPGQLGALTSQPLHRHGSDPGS
In short: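 Homogeneous FluxOR thallium flux assay using hERG-expressing U2OS cells (BacMam). Compound treatment about 10 minutes preceded stimulation; reduced fluorescence taken as channel block.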

[9] = qHTS assay for small molecule activators of the p53 signaling pathway (AID 651743; active = well fitted activation curve with a large enough effect in the signal ratio, not every such curve was filed as active; the % refers to the signal ratio; also: series mostly up to about 92 µM; % of control where 0% means no effect); details: HCT-116 p53RE-bla, beta-lactamase FRET ratio, 16 h; activation: stronger effect = higher value
In short: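 Here HCT-116 cells with an integrated p53-responsive beta-lactamase gene were incubated with compounds (16 hours, 37 C) after a 5-hour plating period; beta-lactamase activity was detected as fluorescence intensity via B/G FRET substrate.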

[10] = qHTS assay for small molecule activators of the nuclear factor-kappa B (NF-kB) signaling pathway (AID 651749; active = well fitted activation curve with a large enough effect in the signal ratio; the % refers to the signal ratio; also: series mostly up to about 77 µM; % of control where 0% means no effect); details: NF-kB-bla ME-180 cells, beta-lactamase FRET ratio, 16 h; stronger effect = higher value
In short: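 Beta-lactamase reporter expression, controlled by NF-kB response elements in ME-180 cells, was quantified fluorometrically via FRET disruption; cells at 2,000/well had been incubated with 23 nL test compound for 16 hr.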

[11] = qHTS assay for small molecule disruptors of the mitochondrial membrane potential - 1 hr assay (AID 651754; calls by dose curve; also: potency is read from the fitted curve at half-maximal effect; nearly all actives have a fitted effect of over 35% in size)
In short: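 Read-out: dye fluorescence at 490 nm ex/535 nm em (monomers) and 540 nm ex/590 nm em (aggregates) in HepG2 cells. Compound exposure 1 hr at 37C, followed by 30 min dye loading.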

[12] = qHTS assay for small molecule disruptors of the mitochondrial membrane potential - 5 hr assay (AID 651755; calls by dose curve; also: potency is read from the fitted curve at half-maximal effect; nearly all actives have a fitted effect of over 40% in size)
In short: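 Seed HepG2 overnight, add compound, incubate 5 hr at 37C and 5% CO2, stain 30 min with Mito-MPS, then measure monomer (490/535 nm) and aggregate (540/590 nm) fluorescence.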

[13] = target: Tumor necrosis factor (Homo sapiens) (UniProt P01375); assay: qHTS assay to identify small molecules that stimulate Tumor Necrosis Factor-alpha (TNF-alpha) secretion (AID 651757; active = well fitted curve in the direction sought with a large enough effect in the signal ratio; the % refers to the signal ratio; also: 0% is about no effect)
Sequence of Tumor necrosis factor (Homo sapiens) (P01375 whole entry, looked up): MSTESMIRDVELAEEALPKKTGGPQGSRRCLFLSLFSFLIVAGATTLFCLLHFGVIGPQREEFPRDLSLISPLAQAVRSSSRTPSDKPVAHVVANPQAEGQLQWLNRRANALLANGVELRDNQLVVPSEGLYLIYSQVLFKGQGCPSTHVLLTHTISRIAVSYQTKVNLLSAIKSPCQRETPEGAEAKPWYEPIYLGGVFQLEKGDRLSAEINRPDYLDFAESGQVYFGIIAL
In short: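 THP-1 cells, 3000/well; compound 17 hrs, 37 C; add cryptate/XL665 anti-TNF-alpha antibody pair; 3 hr RT; TR-FRET (HTRF) read of secreted TNF-alpha. Quantitative HTS format.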

[14] = qHTS assay for environmental chemicals that activate the Aryl hydrocarbon Receptor (AhR) signaling pathway (AID 651777); details: 1A2-DRE human hepatoma cells, luciferase, 24 h; activation: stronger effect = higher value; also: potency is read from the fitted curve at half-maximal effect; nearly all actives have a fitted effect of over 15% in size
In short: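 Reporter gene assay: hepatoma cells with DRE/CYP1A2-luciferase, 24 hr compound incubation at 37 C, 5% CO2, luminescence after One-Glo (30 min, RT).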

[15] = target: Peroxisome proliferator-activated receptor alpha (Homo sapiens) (UniProt Q07869); assay: qHTS assay for small molecule agonists of the peroxisome proliferator-activated receptor alpha (PPARalpha) signaling pathway (AID 651778); details: PathHunter PPARalpha complementation, chemiluminescence, 6 h; stronger effect = higher value; also: % of control where 0% means no effect
Sequence of Peroxisome proliferator-activated receptor alpha (Homo sapiens) (Q07869 whole entry, looked up): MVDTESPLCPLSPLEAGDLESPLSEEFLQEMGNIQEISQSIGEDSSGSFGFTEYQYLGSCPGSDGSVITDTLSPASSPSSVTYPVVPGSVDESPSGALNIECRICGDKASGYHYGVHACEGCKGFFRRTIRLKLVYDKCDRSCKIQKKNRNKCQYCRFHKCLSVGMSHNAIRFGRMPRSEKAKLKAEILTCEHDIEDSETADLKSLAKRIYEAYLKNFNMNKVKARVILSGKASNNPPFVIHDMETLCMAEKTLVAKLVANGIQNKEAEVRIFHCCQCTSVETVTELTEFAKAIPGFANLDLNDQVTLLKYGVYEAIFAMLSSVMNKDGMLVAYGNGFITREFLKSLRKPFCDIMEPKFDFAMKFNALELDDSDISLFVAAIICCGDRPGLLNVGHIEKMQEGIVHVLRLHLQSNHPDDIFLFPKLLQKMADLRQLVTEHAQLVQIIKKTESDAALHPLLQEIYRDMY
In short: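 Cells plated at 2,000/well and held overnight at 37 C, 5% CO2, then compound added by pin tool for 6 hr; after PathHunter detection reagent and 60 min at room temperature, chemiluminescence from enzyme complementation was read.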

[16] = target: Nuclear receptor ROR-gamma (Homo sapiens) (UniProt P51449); assay: qHTS assay for small molecule antagonists of the retinoid-related orphan receptor gamma (ROR-gamma) signaling pathway (AID 651802);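 also: CHO cells with doxycycline-induced ROR-gamma expression; luciferase reporter luminescence driven by ROR response element; series mostly up to about 92 µM; % is scaled to controls: 0 for no effect and ±100 for the full control effect; nearly all actives have a fitted effect of over 60% in size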
Sequence of Nuclear receptor ROR-gamma (Homo sapiens) (P51449 whole entry, looked up): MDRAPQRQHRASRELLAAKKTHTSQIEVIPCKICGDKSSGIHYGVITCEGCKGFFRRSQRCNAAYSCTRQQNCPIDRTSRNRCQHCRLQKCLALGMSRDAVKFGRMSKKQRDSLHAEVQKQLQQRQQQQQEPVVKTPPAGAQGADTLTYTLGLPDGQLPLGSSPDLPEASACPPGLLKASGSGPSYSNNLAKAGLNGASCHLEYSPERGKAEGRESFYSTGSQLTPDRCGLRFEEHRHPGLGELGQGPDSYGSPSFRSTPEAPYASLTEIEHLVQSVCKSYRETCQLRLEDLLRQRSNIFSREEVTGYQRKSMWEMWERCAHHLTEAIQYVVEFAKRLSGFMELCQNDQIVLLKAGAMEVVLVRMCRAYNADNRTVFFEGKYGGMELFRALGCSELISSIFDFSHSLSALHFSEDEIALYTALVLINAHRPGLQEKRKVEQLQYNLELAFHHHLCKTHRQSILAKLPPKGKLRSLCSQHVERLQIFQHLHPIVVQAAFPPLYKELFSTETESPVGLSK
In short: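 Luciferase read-out: ONE-Glo luminescence after 30 min at room temperature, following 16hr doxycycline induction at 37C, 5% CO2 of CHO cells with TET-inducible ROR and RORE-LUC reporter; decreased luminescence = reduced reporter activity.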

[17] = qHTS assay for small molecule antagonists of the retinoid-related orphan receptor gamma (ROR-gamma) signaling pathway - cell viability counter screen (AID 720652; active = well fitted curve in the direction sought with a large enough effect in the repeat runs; an effect the other way counts as inactive or inconclusive;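 also: CHO reporter cells with doxycycline-induced ROR-gamma expression; series mostly up to about 92 µM; compound exposure lasted 16 hr before ATP read; % is scaled to controls: 0 for no effect and ±100 for the full control effect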)
In short: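 CHO RORE-LUC/TET-ROR line, 1,000 cells/well, 37 C 5% CO2 5 hr; cpd or DMSO + doxycycline induction, 16 hr. CellTiter-Glo, 30 min RT, luminescence = ATP content.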

[18] = qHTS assay for small molecule agonists of the antioxidant response element (ARE) signaling pathway measured by Nrf2-dependant transcriptional activity - cell viability counter screen (AID 720653; active = well fitted curve in the direction sought with a large enough effect in the repeat runs; an effect the other way counts as inactive or inconclusive; also: % is scaled to controls: 0 for no effect and ±100 for the full control effect); details: ARE-bla HepG2 viability, CellTiter-Glo ATP luminescence, 16 h; stronger effect = lower value
In short: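 ARE-bla HepG2 cells (2,000/well) rested 5 hrs at 37C/5% CO2, then exposed to compounds in DMSO for 16 hrs. Viability was read in the same wells as intracellular ATP by luminescence, 30 min at room temperature after reagent addition.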

[19] = qHTS assay for cell viability of HEK293 cells (AID 743288); details: ATP luminescence (CellTiter-Glo), 18 h, stronger effect = lower value; also: % is scaled to controls: 0 for no effect and ±100 for the full control effect; nearly all actives have a fitted effect of over 50% in size
In short: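 HEK293, 18 h, 37 C, ATP luminescence. Cells at 2,000/well were allowed at least 5 h to settle before dosing; CellTiter-Glo developed 30 min at RT.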

[20] = qHTS assay for cell viability of the p53RE-bla HCT-116 cell line (AID 743292); also: % is scaled to controls: 0 for no effect and ±100 for the full control effect; nearly all actives have a fitted effect of over 55% in size
In short: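 ATP-based luminescence, 16 h compound exposure at 37 C, p53RE-bla HCT-116 cells at 4,000/well.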

[21] = target: Calcium and integrin-binding protein 1 (Homo sapiens) (UniProt Q99828); assay: Primary qHTS for Identification of Calcium Integrin Binding Protein 1 (CIB1) Competitor (AID 1508620)
Sequence of Calcium and integrin-binding protein 1 (Homo sapiens) (Q99828 whole entry, looked up): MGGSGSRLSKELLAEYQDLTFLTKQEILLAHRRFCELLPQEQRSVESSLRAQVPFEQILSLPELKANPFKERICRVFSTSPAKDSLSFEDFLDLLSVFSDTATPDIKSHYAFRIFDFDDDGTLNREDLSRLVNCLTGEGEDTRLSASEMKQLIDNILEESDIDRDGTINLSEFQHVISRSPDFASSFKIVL
In short: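 Fluorescence polarization competition: CIB1-GST (1 uM final) preincubated with compound 15 min at room temperature, then FITC-labeled alphaIIb peptide (100 nM final) added for another 15 min. Polarization read at Ex 480/Em 540.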

O=C(Nc1ccccc1)Nc1ccccc1
inactive: outcome [1] | outcome [3] | outcome [4] | max response [6] -1.03% | activity change % (negative = inhibition) [7] -2.58% | Potency [8] | activation [9] -2.22% | activation [10] 0.321% | Potency [13] | max response [15] -3.47% | outcome [16] | outcome [17] | max response [18] -0.927% | max response [19] -16.1% | Potency [20] | Potency [21]
active: Potency [11] 10.6 µM | Potency [12] 13.3 µM | Potency [14] 12.6 µM
-7.85%: max response [5]
-6.23%: max response [2]
